Assay outcomes as filed in PubChem BioAssay.
The list is not random: actives were taken first. Their share in the collection is about 2.8%.
POLB inh – DNA polymerase beta (human) inhibition; P06746; Pol beta primer extension/strand displacement, fluorescence kinetic; Potency, µM (doses to about 114 µM), usual class: inhibitors; actives 1.3% (n = 340,000); AID 485314
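Pol beta (10 nM) was preincubated with compound for 15 min at room temperature. The reaction was then started with 50 nM substrate and read immediately and after a further 10 min at room temperature.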
PI5P4Ka inh – inhibitors of human PI5P4K alpha; PI5P4Kalpha enzyme, ADP-Glo luminescence, 60 min; active compounds read low; max response, %; actives 1.2% (n = 330,000); active = max response of -50% or lower; inconclusive = between -30% and -50%; inactive = -30% or higher; note: value at the top dose of about 77 µM
Target sequence (P48426 whole entry, looked up): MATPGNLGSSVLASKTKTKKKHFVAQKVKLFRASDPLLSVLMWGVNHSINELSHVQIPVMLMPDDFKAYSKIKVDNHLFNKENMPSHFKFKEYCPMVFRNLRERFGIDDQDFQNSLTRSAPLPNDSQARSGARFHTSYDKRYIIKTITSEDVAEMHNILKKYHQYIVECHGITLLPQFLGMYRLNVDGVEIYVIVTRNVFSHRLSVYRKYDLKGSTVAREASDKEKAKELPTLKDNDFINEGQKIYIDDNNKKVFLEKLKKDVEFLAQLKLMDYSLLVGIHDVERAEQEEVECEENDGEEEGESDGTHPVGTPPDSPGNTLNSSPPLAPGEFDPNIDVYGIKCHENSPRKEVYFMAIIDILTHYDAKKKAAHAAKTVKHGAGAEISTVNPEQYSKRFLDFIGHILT
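Reactions run in 0.038 M HEPES pH 7.4, 0.28 mM EGTA, 0.1% CHAPS and 5% DMSO, with PI5P4Kalpha, substrate, compound and 5 microM ATP final, one hour at room temperature. Readout is ADP-Glo luminescence.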
PI4K2A block – blocks human PI4K2A kinase activity; Q9BTU6; purified PI4K2A, ADP-Glo luminescence, 1 h; active compounds read low; activity change, negative = inhibition, % at 76.9 µM; actives 0.13% (n = 420,000); AID 1346378; in the data active = activity change below about -50%; inconclusive = mostly about -30% to -49%
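ADP-Glo luminescence measured ADP generated by PI4K2A enzyme (4 ug/mL before mixing) with 1.2 mM PI substrate (pre-mix) and 300 microM ATP (pre-mix). Tris pH7.5 buffer with MgCl2, Triton X-100; 1 h reaction at ambient temperature.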
Pol kappa inh-1 – blocks human DNA polymerase kappa activity; Potency, µM (highest dose often 107 µM), usual class: inhibitors; Q9UBT6; actives 0.53% (n = 400,000); AID 588579; purified Pol kappa, fluorescent DNA synthesis assay, 10 min
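50 nM final substrate added after 15 min RT preincubation of 10 nM Pol kappa with compound; fluorescence read at 0 and 10 min.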
Pol iota inh – inhibitors of human DNA polymerase iota; Q9UNA4; Pol iota fluorescent replication assay, 10 min; Potency, µM (titrated, usually from 115 µM), usual class: inhibitors; actives 1% (n = 390,000)
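Pol iota at 10 nM preincubated 15 min with compounds at room temperature; reaction started with fluorescent substrate, 50 nM final. Fluorescence read kinetically at 0 and 10 min; buffer-only wells as negative control.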
Pol eta inh-1 – inhibitors of human DNA polymerase eta. recombinant Pol eta, fluorescent DNA replication assay. actives 1.2% (n = 390,000). Potency, µM (highest dose often 114 µM), actives largely listed as inhibitors. Q9Y253
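Fluorescent replication assay: 50 nM final substrate added after a 15 min room-temperature compound preincubation with 10 nM enzyme. Signal taken at 0 min and again at 10 min.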
Pol kappa inh-2 – confirmation of human DNA polymerase kappa inhibitors | Potency, µM, most hits filed as inhibitors | shares compounds with Pol eta inh-1 | AID 720501 | actives 76% (n = 920) | purified Pol-kappa, fluorescent strand-displacement substrate
Pol eta inh-2 – confirmation of human DNA polymerase eta inhibitors; shares compounds with Pol eta inh-1; Pol eta primer extension, TAMRA/BHQ fluorescence, 10 min; Potency, µM, usual class: inhibitors; actives 64% (n = 2,600)
Each line names hits and unclear results; the compound was inactive in the other large screens (follow-up assays come after a bar, where shown). Unless noted, calls come from the whole dose curve; as a rule, active = well fitted inhibition curve with a large enough effect; inconclusive = small, poorly fitted or top-dose-only effect, or another doubt; inactive = no such curve, though single readings can be large or run the other way.

CCCCc1nn2c(=O)cc(COC(=O)c3ccco3)nc2s1	none (no result: PI5P4Ka inh)
O=C(CCCOc1ccc(Cl)cc1Cl)Nc1ccccc1C(=O)O	none
CCOc1cccc(CNn2cnnc2)c1OCc1ccccc1Cl	none
CCNc1nc(NCC)n2c(SCC(=O)Nc3ccc(NC(C)=O)cc3)nnc2n1	Pol kappa inh-1 inconclusive, Pol iota inh inconclusive, Pol eta inh-1 40µM (no result: POLB inh) | Pol eta inh-2 inconclusive
O=C(COc1ccccc1)NN1C(=O)CSC1=S	none
Cc1ccc(NC(=O)Cc2c(C(=O)O)c(C)cn2C)cc1Cl	none (no result: PI5P4Ka inh)
O=C1N=C(N2CCCC2)S/C1=C\c1ccccc1	none
O=C(O)c1ccc(/C=N/NC(=O)c2cc3ccccc3cc2O)cc1	PI5P4Ka inh inconclusive, Pol kappa inh-1 50µM, Pol iota inh 16µM, Pol eta inh-1 22µM (no result: POLB inh) | Pol eta inh-2 inconclusive
CN(C)CCNC(=O)C1CCN(c2ncnc3c2nc2n3CCCCC2)CC1	none (no result: PI5P4Ka inh)
CCc1ccc(/C=C2/SC(=S)NC2=O)cc1	none (no result: POLB inh, PI5P4Ka inh, Pol iota inh, Pol eta inh-1)
Cc1ccsc1/C=C1/C(=O)NN(c2ccccc2)C1=O	Pol iota inh inconclusive
Cc1ccc([N+](=O)[O-])cc1S(=O)(=O)Nc1ccc(C(=O)N(C)C)cc1	none
O=c1ccc2[n+]([O-])c3ccc(O)cc3oc-2c1	POLB inh 63µM, Pol kappa inh-1 inconclusive, Pol iota inh 25µM | Pol kappa inh-2 24
CCOC(=O)[C@]12CCCC=C1N(Cc1ccco1)C(=O)[C@H](CC(=O)N1CCOCC1)C2	none (no result: POLB inh, Pol kappa inh-1, Pol iota inh, Pol eta inh-1)
O=C(COC(=O)c1cccs1)NCc1ccccc1	none
Cc1ccc(-c2cc(C(=O)Nc3cccnc3)c3ccccc3n2)o1	POLB inh inconclusive, Pol iota inh inconclusive, Pol eta inh-1 44.7µM (no result: PI5P4Ka inh) | Pol eta inh-2 inconclusive
CC(NC(=O)c1ccc2nc(CCc3ccccc3)oc2c1)c1ccccc1 (stereo not drawn)	none (no result: PI5P4Ka inh)
O=C(NCc1cccc(CNC(=O)c2ccco2)c1)c1ccco1	none (no result: PI5P4Ka inh)
CCSc1ncnc2nc[nH]c12	none (no result: POLB inh, PI5P4Ka inh, PI4K2A block, Pol eta inh-1)
O=C(Nc1cc([N+](=O)[O-])ccc1O)c1ccc2c(c1)C(=O)N(Cc1ccco1)C2=O	PI5P4Ka inh inconclusive, Pol kappa inh-1 50.1µM, Pol iota inh 39.8µM, Pol eta inh-1 31.6µM | Pol eta inh-2 inconclusive
O=c1c([N+](=O)[O-])c(Cl)c2ccccc2n1Cc1ccccc1	none (no result: POLB inh, PI5P4Ka inh, Pol kappa inh-1, Pol iota inh, Pol eta inh-1)
O=C(O)c1ccc(C(=O)c2ccc3c(c2)C(=O)N(Cc2ccco2)C3=O)cc1	PI5P4Ka inh -70.8, Pol eta inh-1 20µM | Pol eta inh-2 inconclusive
COc1cc(Cn2c3ccc(NC(=O)CCc4cccnc4)cc3c(=O)n2C)ccc1F	none (no result: POLB inh, Pol kappa inh-1, Pol iota inh, Pol eta inh-1)
Cc1nnc(SCC2=C(C(=O)O)N3C(=O)C(NC(=O)c4cc(F)c(F)cc4Cl)C3SC2)s1 (stereo not drawn)	POLB inh inconclusive, Pol kappa inh-1 inconclusive, Pol iota inh inconclusive, Pol eta inh-1 20µM | Pol eta inh-2 34
N=C1/C(=C/c2ccc(OCc3ccccc3)cc2)C(=O)N=C2SC(CC(=O)N3CCOCC3)=NN12	PI5P4Ka inh inconclusive, Pol kappa inh-1 89µM, Pol iota inh inconclusive, Pol eta inh-1 inconclusive | Pol eta inh-2 inconclusive
Clc1ccc(/C=C/c2ccc3ccccc3n2)c(Cl)c1	none (no result: POLB inh, PI5P4Ka inh, PI4K2A block, Pol eta inh-1)
